Screens from PubChem BioAssay.
Rows were chosen to be rich in hits. Some 3.7% of all compounds tested hit in one or more screens of this group.
Anthrax LF prot: inhibitors of Bacillus anthracis lethal factor protease; inhibition, % at 10 µM; P15917; 360,000 tested, 0.12% active; multiplex microsphere protease cleavage assay, LF; AID 588501; further: plate controls were buffer without enzyme for full effect and enzyme alone for no effect
Autofluor counter: counter-screen for toxin protease inhibitors: compound fluorescence. compound autofluorescence counterscreen, microsphere flow cytometry; hits give high values. fluorescence intensity (no concentration beside the values). 360,000 tested, 3.1% active. AID 624483; in the data active means fluorescence intensity above about 16000; inconclusive means no clear call, values can overlap the other calls
BoNT-A LC inh2: blocks Botulinum neurotoxin A light chain protease. multiplex microsphere protease substrate cleavage, flow cytometry. inhibition, % at 10 µM. 360,000 tested, 0.17% active. AID 588499; further: plate controls were buffer without enzyme for full effect and enzyme alone for no effect
BoNT F protease: blocks Botulinum neurotoxin F light chain protease. inhibition, % at 10 µM. AID 588497. Multiplex microsphere protease cleavage assay, flow cytometry. 360,000 tested, 0.22% active; in the data active means inhibition above about 35%, passing the limit was not always enough; inconclusive means no clear call, values can overlap the other calls; further: plate controls were buffer without enzyme for full effect and enzyme alone for no effect
MazEF act: increases E. coli MazEF RNase cleavage of RNA. 350,000 tested, 0.32% active. activation, % at 20 µM. AID 504720. FAM/BHQ RNA-DNA oligo cleavage fluorescence, 5 h; in the data active means activation above about 50%
* = called active by the depositor; ? = inconclusive; . = not tested or not shown. Unless noted, no stated cut-off is given here; in the data, active means inhibition above about 30%; inconclusive means no clear call, values can overlap the other calls; inactive means below that.

SMILES | Anthrax LF prot | Autofluor counter | BoNT-A LC inh2 | BoNT F protease | MazEF act
COc1cccc(Nc2cc(C)nc3ccccc23)c1 | 1 | 20171* | ? | 0 | -12
C[C@H]1CN(c2ccccc2)C(=O)[C@@H]1CC(=O)Nc1ccccc1 | 3 | 3818 | 0 | 1 | 5
O=c1[nH]c(=S)[nH]c2nc(-c3ccccc3)cnc12 | -1 | 5506 | 1 | -6 | -1
Cc1cc(N2C(=O)C(O)=C(C(=O)c3cccs3)C2c2ccc(F)cc2)no1 (stereo not given) | -6 | 5894 | 0 | -2 | -6
CCCc1nc2ccc(Cl)cn2c1Cc1ccsc1 | 10 | 6141 | 2 | 4 | .
CCCCN(C(=O)CSCC(=O)Nc1ccc(C)cc1)c1c(N)n(CCCC)c(=O)[nH]c1=O | 1 | 5686 | 2 | -6 | -4
CN1C(=O)C(=O)/C(=C(/O)c2ccc(Br)cc2)C1c1ccccc1F (stereo not given) | -12 | 4045 | -2 | ? | 2
COc1ccccc1Nc1cc(C)nc(Nc2ccccc2OC)n1 | -2 | 6119 | 0 | 9 | -3
Cc1cccc(Nc2nc(N)nc(CN3CCN(C)CC3)n2)c1 | -1 | 23797* | -1 | -4 | 10
O=C(COC(=O)Cc1cccs1)NCC(=O)Nc1ccc(F)cc1 | 4 | 3858 | 0 | -3 | 1
O=C(O)c1ccc2[nH]c3c(c2c1)CSCC3 | 1 | 20934* | 4 | 7 | -6
CCn1c(SCC(=O)N2c3ccccc3CCc3ccccc32)nc2c1c(=O)n(C)c(=O)n2C | -1 | 9689 | 0 | 6 | 7
CCCCN(CCCC)S(=O)(=O)c1ccc(NC(=O)Cc2cccs2)cc1 | -2 | 23090* | 1 | 1 | 2
Cc1ccc(S(=O)(=O)N2C[C@H]3C(=O)C[C@@H](c4ccccc4)N(S(C)(=O)=O)[C@H]3C[C@H]2c2ccccc2)cc1 | -4 | 5493 | 0 | -6 | .
NC(Cc1ccc(C(F)(F)F)cc1)c1csc(Nc2nccc(C(F)(F)F)n2)n1 (stereo not given) | -5 | 4048 | 0 | -28 | .
O=C(Nc1nnc(SCC(=O)N2CCCCC2)s1)c1ccc(F)cc1F | -3 | 5427 | 0 | 2 | 6
N#C/C(=C\C=C\c1ccccc1)c1nc(-c2ccc3c(c2)OCO3)cs1 | 21 | 3363 | 52* | 10 | -60
O=C(NC1(C(F)(F)F)C(=O)Nc2c1c(=O)[nH]c(=O)n2Cc1ccccc1)c1ccc(Cl)cc1 (stereo not given) | -4 | 16519* | 0 | 2 | 6
CC1(C)C2CC=C(CN3CCC(O)CC3)C1C2 (stereo not given) | -2 | 16149* | ? | 0 | -4
O=C(N/N=C/c1c[nH]c2ccccc12)c1ccccc1Cl | 9 | 3795 | 3 | ? | 5
Cc1ccc(C)c(NC2=NS(=O)(=O)c3ccccc32)c1 | -2 | 11458 | 0 | -2 | -4
CCC(C)NC(=O)CSc1nc2c(sc(=S)n2Cc2ccco2)c(=O)n1-c1ccccc1 (stereo not given) | 2 | 5479 | 0 | 4 | 4
CCn1nc(CCC(=O)O)c2ccccc2c1=O | -1 | 22340* | 3 | 3 | 4
COc1cc(CN(C(=S)NCC(=O)NC2CCCC2)C2CCCC2)cc(OC)c1OC | -4 | 2450 | 0 | -10 | 6
Cc1ccc(-n2[nH]c(C)c(C=Nc3ccc4[nH]c(=O)[nH]c4c3)c2=O)cc1C | -4 | 2075 | -1 | -2 | 63*
SMILES | Anthrax LF prot | Autofluor counter | BoNT-A LC inh2 | BoNT F protease | MazEF act
Cc1ccc(S(=O)(=O)N2CCC[C@H]2C(=O)OCCN2C(=O)c3ccccc3C2=O)cc1 | 2 | ? | 1 | -4 | 2
COc1ccc(NC(=O)CCC(=O)OC(C(=O)c2ccccc2)c2ccccc2)cc1 (stereo not given) | -4 | 20295* | 0 | 0 | 0
Cc1ccc(-c2nn(-c3cc(Cl)ccc3[N+](=O)[O-])c(=O)c3ccccc23)cc1 | -2 | 24146* | -3 | -5 | 1
CC(=O)Nc1ccc(-c2nnc(SCc3c(C)cc(C)cc3C)n2C)cc1 | 0 | 23890* | 0 | -3 | 7
Cc1ccc(S(=O)(=O)N2CCCC2C(=O)NCc2ccccc2Cl)cc1 (stereo not given) | 18 | 4544 | 0 | ? | -1
COc1ccc2oc(=O)c(-c3nnc(N)s3)cc2c1 | 0 | 2393 | 2 | -2 | 7
O=C(NCc1cccs1)c1nc2c(nnn2Cc2ccc(F)cc2)c(=O)[nH]1 | -2 | 16259* | 0 | 0 | -7
COc1cc2nc(N3CCN(c4cc(C)ccc4C)CC3)nc(N)c2cc1OC | -10 | 5747 | -5 | 10 | -18
CCOc1ccc(Cn2c3ccc(OC)cc3c3nc4ccccc4nc32)cc1 | 2 | 2285 | 5 | -2 | 65*
CCCc1c(-c2ccc(O)cc2)nn(-c2ccc(O)cc2)c1-c1ccc(O)cc1 | -10 | 6429 | 0 | -1 | 51*
COCC(C)NC(=O)CSc1nc2cc(S(=O)(=O)N3CCCCC3)ccc2o1 (stereo not given) | -4 | 6316 | -5 | 0 | 3
Nc1c(NC2CCCCC2)c2ccccc2oc1=O | -1 | 22176* | 3 | 2 | -5
C=Cc1ccc(CN2CCCN(Cc3ccc(F)cc3)S2(=O)=O)cc1 | -6 | 4100 | 0 | 45* | -2
COc1ccc(C)cc1NCc1cccc(OC)c1OC | -3 | 22091* | 1 | -2 | -3
C=CCn1c(Cc2csc(N)n2)nnc1SCC(=O)Nc1ccccc1C(F)(F)F | 2 | 23049* | -1 | -3 | 3
COC(=O)CC1COc2ccccc2N1C(=O)c1ccc(Br)cc1 (stereo not given) | 4 | 4286 | 0 | 4 | 2
O=C(Nc1ccc(F)cc1F)N1CCCCC1c1cccnc1 (stereo not given) | 0 | 22683* | ? | -1 | -1
CC(C)[C@H](NC(=O)c1ccccc1)C(=O)OCC(=O)c1ccc2c(c1)NC(=O)CO2 | -1 | 23418* | -1 | 0 | -10
O=C(O)CN1C(=O)/C(=C\c2cc(Br)ccc2OCc2ccc(Cl)cc2)SC1=S | 2 | 3920 | -5 | -24 | -11
COc1ccc(NC(=O)CSc2nnc(-c3cccnc3)o2)cc1 | -1 | 21010* | 5 | 9 | 10
Cc1ccc2[nH]cc(C(=O)CN3CCN(c4ccccc4F)CC3)c2c1 | -3 | 19645* | -1 | -1 | 1
Cc1cn2c(-c3cccnc3)nnc2s1 | -18 | 19239* | 6 | 6 | 3
CC(NS(=O)(=O)c1ccc(CCC(=O)NCc2cccnc2)cc1)c1ccccc1 (stereo not given) | 0 | 20378* | 0 | -1 | -8
CN(C)CC#CCC(O)(c1ccccc1)C1CCCC1 (stereo not given) | 0 | 23845* | -1 | -3 | 1
COc1cc(C(=O)Nc2ccc(S(=O)(=O)N3CCc4ccccc43)cc2)cc(OC)c1OC | 0 | 18077* | -2 | -3 | -4
c1ccc(COc2cccc(-c3cc4nc(NCCc5ccncc5)ccn4n3)c2)cc1 | -8 | 2862 | 0 | 0 | .
COc1cc(OC)nc(NC(C)=O)n1 | -1 | 23958* | -4 | -4 | -6
